This is a sample that favours compounds with a hit; in the whole collection about 2.4% have one here.
Rango complex inh – qHTS Assay for Inhibitors of Rango (Ran-regulated importin-beta cargo) - Importin beta complex formation. Potency, µM (series often up to 92.2 µM), for the others: top-dose inhibition of complex formation. actives 0.031% (n = 340,000). Rango CFP/YFP FRET sensor + importin beta, 45 min; calls by dose curve;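 further: 0% = DMSO wells and 100% = buffer wells lacking importin beta; nearly all actives have a fitted effect of over 15% in size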
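FRET biosensor Rango (snurportin 1 IBB between N-terminal EYFP and C-terminal Cerulean), 50 nM in PBS/1 mM DTT/0.02% Tween-20/0.1% BSA, preincubated 5 min RT with compound; 0.125 microM importin beta added, 45 min RT, CFP/YFP FRET ratio read.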
Rango dissoc inh – qHTS Assay for Inhibitors of RanGTP induced Rango (Ran-regulated importin-beta cargo) - Importin beta complex dissociation; Snurportin-1 (Homo sapiens) + GTP-binding nuclear protein Ran (Homo sapiens) + Importin …; Biochemical FRET Rango-importin beta, RanGTP-induced dissociation; Potency, µM (highest dose often 46.1 µM), inactives show at the highest dose activity change, negative = inhibition; actives 0.071% (n = 340,000); calls by dose curve; further: % of control where 0% means no effect; nearly all actives have a fitted effect of over 45% in size
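Quantitative HTS using a FRET biosensor: 0.1 uM Rango, 0.25 uM importin beta, 0.6 uM Ran, 2 mM GTP, 0.2 uM RCC1 final, PBS with DTT, Tween-20 and BSA. Post-read taken 45 min after Ran addition.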
PKM2 activator – qHTS Assay for Activators of Human Muscle isoform 2 Pyruvate Kinase; Pyruvate kinase PKM (Homo sapiens), P14618; purified PKM2, Kinase-Glo ATP luminescence, activation; response scale: 0% is enzyme alone, no compound; Potency, µM (doses to about 57.5 µM), for inactives: at the top dose activation, hits mostly activators; actives 0.34% (n = 260,000); further: on the % scale 0 is the no-effect control and ±100 the full control effect; nearly all actives have a fitted effect of over 55% in size
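hPK-M2, >95% pure; 0.1 mM ADP / 0.5 mM PEP final; imidazole pH7.2 buffer w/ 7 mM MgCl2, 50 mM KCl; 1 h RT; Kinase-Glo lum. Intermediate enzyme activity for dual inhibitor/activator qHTS.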
PGK inhibitor – qHTS Assay to Find Inhibitors of Phosphoglycerate Kinase; actives 0.043% (n = 380,000); PGK/GAPDH coupled, Kinase-Glo luminescence, 60 min; Potency, µM (doses to about 57.5 µM), for the others: at the top dose activity change, negative = inhibition, actives largely listed as inhibitors; AID 602233, 2012; further: on the % scale 0 is the no-effect control and ±100 the full control effect; nearly all actives have a fitted effect of over 60% in size
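Recombinant glycosomal PGK reaction used 1,3-bisphosphoglycerate generated in-well by GAPDH (100nM final) in 100mM TEA pH 7.6, 5mM MgCl2, 0.01% Tween-20. After 60 minutes at room temperature, ATP was read by Kinase-Glo Plus luminescence end-point.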
ELG1 repair inh – qHTS screen for small molecules that inhibit ELG1-dependent DNA repair in human embryonic kidney (HEK293T) cells expressing luciferase-tagged ELG1; HEK293T ELG1-luciferase reporter, luminescence, 16 h; DNA damage induced by 5-fluorouridine; Potency, µM (titrated, usually from 46.1 µM), without a hit: at the highest dose activity change, negative = inhibition, most hits filed as inhibitors; actives 2.3% (n = 330,000); further: on the % scale 0 is the no-effect control and ±100 the full control effect; nearly all actives have a fitted effect of over 55% in size
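Reporter activity after DNA damage by 5-fluorouridine is monitored. Compound-treated cells incubate 16 hr at 37 °C, then ONE-Glo is added for 30 min before luminescence reading.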
Tb PFK inh – qHTS Assay to Find Inhibitors of T. brucei phosphofructokinase; T. brucei PFK, ADP-Glo luminescence; ATP-dependent 6-phosphofructokinase (Trypanosoma brucei brucei), O15648; AID 485367, 2010; actives 0.17% (n = 330,000); Potency, µM (top dose mostly 57.5 µM), for inactives: at the top dose activity, negative = inhibition, hits mostly inhibitors;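 further: 0% = uninhibited 1x PFK enzyme wells and -100% = no-enzyme wells; nearly all actives have a fitted effect of over 60% in size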
Target sequence (O15648 whole entry, looked up): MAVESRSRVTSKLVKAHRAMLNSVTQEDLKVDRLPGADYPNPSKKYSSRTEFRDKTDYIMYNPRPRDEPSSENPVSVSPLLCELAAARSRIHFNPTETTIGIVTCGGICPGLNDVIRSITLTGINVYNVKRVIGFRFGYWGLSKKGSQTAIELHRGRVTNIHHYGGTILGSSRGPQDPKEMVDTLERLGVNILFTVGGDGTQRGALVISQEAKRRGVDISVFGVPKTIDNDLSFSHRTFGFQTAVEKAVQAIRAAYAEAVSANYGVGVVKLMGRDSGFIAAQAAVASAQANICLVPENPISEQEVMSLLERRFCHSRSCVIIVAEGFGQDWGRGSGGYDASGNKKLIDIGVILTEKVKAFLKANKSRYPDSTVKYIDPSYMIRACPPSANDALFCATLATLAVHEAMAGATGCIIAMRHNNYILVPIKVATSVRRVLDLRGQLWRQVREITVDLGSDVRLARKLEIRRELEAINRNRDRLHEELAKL
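In TEA buffer at pH 8.0 with 5 mM MgCl2, enzyme (1.25 nM) converted F6P (0.5 mM) and ATP (0.1 mM) for 45 min at room temperature. ADP product was read by luciferase luminescence.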
Numbers without * were called inactive. Unless noted, the call rests on the fitted dose curve; in most records, active means well fitted curve in the direction sought with a large enough effect; inconclusive means small, poorly fitted or top-dose-only effect, or another doubt; inactive means no such curve, though single readings can be large; an effect the other way counts as inactive or inconclusive. Potency means the concentration at half of the fitted maximal effect.

What do the screens show for `CCn1c(SCC(=O)Nc2nccs2)nnc1-c1ccc(S(=O)(=O)N2CCCCC2)cc1`?
Rango complex inh: -0.4%; Rango dissoc inh: 21.1%; PKM2 activator: -1.9%; PGK inhibitor: -2.4%; ELG1 repair inh: 20.6µM*; Tb PFK inh: -3.5%

Results for CC(C)Cn1c(N)c(C(=O)COC(=O)Cc2cccc(C(F)(F)F)c2)c(=O)n(C)c1=O ?
Rango complex inh: -2.6%; Rango dissoc inh: -2.1%; PGK inhibitor: -2.0%; ELG1 repair inh: inconclusive; Tb PFK inh: inconclusive

Results for CS(=O)(=O)Oc1ccc2c(c1)O/C(=C\c1cccc([N+](=O)[O-])c1)C2=O ?
Rango complex inh: -1.1%; Rango dissoc inh: -7.3%; ELG1 repair inh: 18.3µM*; Tb PFK inh: -2.2%

Results for COc1ccc(CCNc2oc(COc3ccc(Br)cc3)nc2C#N)cc1OC ?
Rango complex inh: inconclusive; Rango dissoc inh: -29.6%; PKM2 activator: 0.8%; PGK inhibitor: -4.0%; ELG1 repair inh: 20.6µM*; Tb PFK inh: -0.7%

How did COc1ccccc1NC(=O)Nc1nc(CC(=O)N2CCN(c3ccc(F)cc3)CC2)cs1 do in these assays?
Rango complex inh: 1.0%; Rango dissoc inh: 8.4%; PGK inhibitor: -12.1%; ELG1 repair inh: 16.4µM*; Tb PFK inh: 0.0%

How did C=C1SC(Nc2c(C)cc(C)cc2C)=NC12CCCCC2 do in these assays?
Rango complex inh: 3.8%; Rango dissoc inh: 14.5%; PKM2 activator: -6.5%; PGK inhibitor: inactive; ELG1 repair inh: 23.1µM*; Tb PFK inh: -1.1%

What do the screens show for `O=C(C[C@H]1C/C=C\CC[C@H](Cc2ccc(F)cc2)C(=O)OC[C@H]2CCCN2C1=O)N[C@H](CO)Cc1ccccc1`?
Rango complex inh: -1.4%; Rango dissoc inh: 2.3%; PGK inhibitor: -1.6%; ELG1 repair inh: 23.1µM*; Tb PFK inh: 0.0%

Results for O=C(Nc1ccc2oc(Cc3ccc(Cl)cc3)nc2c1)c1cccnc1 ?
Rango complex inh: -3.5%; Rango dissoc inh: 0.3%; PKM2 activator: 0.8%; PGK inhibitor: 0.7%; ELG1 repair inh: inconclusive; Tb PFK inh: -20.8%

What do the screens show for `COc1cc(-c2nc(-c3ccccc3)c(-c3cccs3)[nH]2)cc(OC)c1OC`?
Rango complex inh: -0.4%; Rango dissoc inh: -9.0%; PKM2 activator: 1.8%; PGK inhibitor: -6.0%; ELG1 repair inh: inconclusive; Tb PFK inh: -0.8%

Results for CCC1SC(CC)C(=O)N(CC(=O)Nc2ccc3c(c2)OCO3)C1=O (stereo not drawn) ?
Rango complex inh: -2.6%; Rango dissoc inh: 26.3%; PKM2 activator: -1.6%; PGK inhibitor: -1.8%; ELG1 repair inh: 4.0%; Tb PFK inh: 0.0%

What do the screens show for `COC(=O)c1ccc(OC)c(CN2CCCN(Cc3cc(C)ccc3C)S2(=O)=O)c1`?
Rango complex inh: 6.0%; Rango dissoc inh: inconclusive; PGK inhibitor: -9.4%; ELG1 repair inh: 14.6µM*; Tb PFK inh: -3.6%

What do the screens show for `COc1ccc(-n2cnc3cc([N+](=O)[O-])ccc32)cc1`?
Rango complex inh: 3.8%; Rango dissoc inh: 3.4%; PKM2 activator: 0.6%; PGK inhibitor: 5.3%; ELG1 repair inh: -8.6%; Tb PFK inh: 10.9%

How did CCOC(=O)c1[nH]c(C)c(C(=O)N2CCN(c3ccc(OC)cc3)CC2)c1C do in these assays?
Rango complex inh: -0.1%; Rango dissoc inh: -1.3%; PKM2 activator: 1.6%; PGK inhibitor: -6.8%; ELG1 repair inh: -4.1%; Tb PFK inh: 1.0%

What do the screens show for `Cc1cc(/C=C(\C#N)C(N)=O)c(C)n1-c1ccc(N2CCOCC2)c([N+](=O)[O-])c1`?
Rango complex inh: 0.0%; Rango dissoc inh: 1.3%; PKM2 activator: -3.6%; PGK inhibitor: -1.1%; ELG1 repair inh: 23.1µM*; Tb PFK inh: -0.1%

How did O=C(Nc1cccc(Cl)c1)N1CC2CCCN2c2ccccc21 (stereo not drawn) do in these assays?
PGK inhibitor: -0.1%

Results for CC(C)[C@H](Nc1ccc(C(F)(F)F)cc1[N+](=O)[O-])C(=O)O ?
Rango complex inh: 9.3%; Rango dissoc inh: 6.1%; PKM2 activator: 0.2%; PGK inhibitor: inactive; ELG1 repair inh: 4.9%; Tb PFK inh: 1.0%

What do the screens show for `O=S(=O)(CC(CN1CCCC1)N1CCCC1)c1ccc2ccccc2c1` (stereo not drawn)?
Rango complex inh: inconclusive; Rango dissoc inh: 2.2%; PKM2 activator: -5.0%; PGK inhibitor: 1.9%; ELG1 repair inh: 11.6µM*; Tb PFK inh: -1.7%

How did Cc1ccc(S(=O)(=O)N2CCCC(C(=O)N3CCCc4ccccc43)C2)cc1 (stereo not drawn) do in these assays?
Rango complex inh: -3.5%; Rango dissoc inh: 3.3%; PKM2 activator: -1.0%; PGK inhibitor: -5.9%; ELG1 repair inh: -11.0%; Tb PFK inh: 1.9%

Results for Cc1ccc(-c2nnc(Nc3ccc(Br)cc3)c3ccccc23)cc1S(=O)(=O)N1CCN(C)CC1 ?
PGK inhibitor: 8.7%

What do the screens show for `CC(C)c1ccc(-c2csc3ncnc(N4CCN(C)CC4)c23)cc1`?
Rango complex inh: -2.4%; Rango dissoc inh: -3.0%; PGK inhibitor: 8.2%; ELG1 repair inh: 11.6µM*; Tb PFK inh: -1.3%

What do the screens show for `COc1cccc(C(=O)c2sc(NC(C)C)nc2N)c1`?
Rango complex inh: 1.6%; Rango dissoc inh: -11.8%; PKM2 activator: -14.6%; PGK inhibitor: 2.3%; ELG1 repair inh: 20.6µM*; Tb PFK inh: 0.1%

What do the screens show for `CCCOc1ccc(N2C(=O)CC(N(CCc3ccc(OC)c(OC)c3)C(=S)Nc3ccccc3)C2=O)cc1` (stereo not drawn)?
Rango complex inh: -0.4%; Rango dissoc inh: -1.6%; PKM2 activator: -13.1%; PGK inhibitor: 4.3%; ELG1 repair inh: 16.4µM*; Tb PFK inh: 1.1%

Results for Cc1ccc(C)c(S(=O)(=O)c2cn(Cc3ccccc3)c3cc(N4CCCC4)c(F)cc3c2=O)c1 ?
PGK inhibitor: -1.1%

What do the screens show for `Cc1ccnc(N2CCC(C(=O)Nc3cccc(C(F)(F)F)c3)CC2)n1`?
Rango complex inh: 9.0%; Rango dissoc inh: -2.5%; PKM2 activator: -15.8%; PGK inhibitor: -3.6%; ELG1 repair inh: 16.4µM*; Tb PFK inh: -4.4%

Bioassay records as filed in PubChem.
